# This is a sample that favours compounds with a hit; in the whole collection about 4% have one here.
# TRHR agonist: agonists of human TRH receptor | P34981 | TRHR cells, calcium flux fluo-8, FDSS agonist mode | activation, % at 2 µM | actives 0.18% (n = 360,000) | AID 493084; further: 0% is about no effect
# Target sequence (P34981 whole entry, looked up): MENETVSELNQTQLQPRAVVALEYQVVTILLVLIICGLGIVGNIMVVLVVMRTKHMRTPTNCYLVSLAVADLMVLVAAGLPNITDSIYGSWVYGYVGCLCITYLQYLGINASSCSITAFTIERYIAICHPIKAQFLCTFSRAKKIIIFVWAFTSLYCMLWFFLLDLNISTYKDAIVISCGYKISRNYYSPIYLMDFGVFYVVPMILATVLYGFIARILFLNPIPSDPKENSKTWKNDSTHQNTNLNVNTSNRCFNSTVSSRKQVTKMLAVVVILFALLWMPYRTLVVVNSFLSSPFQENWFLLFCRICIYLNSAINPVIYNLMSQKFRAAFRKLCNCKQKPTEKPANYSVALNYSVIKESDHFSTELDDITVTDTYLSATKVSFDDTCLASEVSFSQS
#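 TRHR-expressing cells loaded with fluo-8 calcium dye; 23 nL library compound pin-transferred, kinetic FDSS fluorescence (Ex 480/Em 530) recorded about 180 s for agonist-induced calcium release, before a 10 nM TRH EC20 addition for potentiator mode.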
# D1 antagonist: antagonists of human D1 dopamine receptor | actives 3.2% (n = 360,000) | activity change, negative = inhibition, % at 10 µM | HEK293 TREx D1 cells, calcium flux, dopamine EC80; stronger effect = lower value | AID 504652; in the data active means activity change below about -30%; further: on the % scale 0 is the no-effect control and ±100 the full control effect
#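 After overnight tetracycline induction at 30 C, force-coupled D1 HEK293 cells took up a no-wash calcium dye at room temperature. Compounds were added and monitored 180 s, and the response to EC80 dopamine was then recorded.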
# D1 ag: human D1 receptor agonism. P21728. HEK293 T-REx D1 cells, calcium flux, agonist mode. activation, % at 2 µM. actives 1% (n = 360,000); further: 0% is about no effect
#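 Tetracycline-induced HEK293 TREx D1 cells, force-coupled to calcium signalling, were dye-loaded with a no-wash calcium kit. Compound was pin-added after a 10 s baseline. Fluorescence was read kinetically at 1 cycle/s for 180 s, with calcium rises flagged as agonism.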
# TRHR enhancer: allosteric enhancers of human TRH receptor; P34981; TRHR cells, fluo-8 calcium fluorescence, EC20 TRH enhancement; enhancement, % at 2 µM; actives 0.66% (n = 360,000); AID 493056; in the data active means enhancement above about 30%; further: 0% is about no effect
#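 TRHR-expressing cells loaded with fluo-8 calcium dye were read kinetically (ex 480/em 530) during compound addition, then stimulated with an EC20 of TRH (10 nM final). Enhancement of the Gq-mediated intracellular calcium response was scored.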
# GRP78 ERSR act: induces the endoplasmic reticulum stress response in human glioma cells | U87-MG GRP78 promoter luciferase reporter, 16 h | Potency, µM, for inactives: at the top dose activation, most hits filed as activators | actives 0.02% (n = 420,000) | AID 602332; active means well fitted activation curve with a large enough effect; further: potency means the concentration at half of the fitted maximal effect; series mostly up to about 76 µM; % of control where 0% means no effect; nearly all actives have a fitted effect of over 35% in size
#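 Stably transfected U87-MG glioma cells carrying a GRP78-based luciferase sensor; 16 h compound incubation. Luminescence end-point read 10 min after Bright-Glo addition at room temperature.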
# D1 PAM: enhances dopamine response at the human D1 receptor; P21728; HEK293 TREx D1 cells, calcium flux, dopamine EC20 potentiation; potentiation, % at 10 µM; actives 0.036% (n = 360,000); AID 504651; in the data active means potentiation above about 30%; further: 0% is about no effect
# * hit, by the source's call; ? = inconclusive; · = not tested or not shown. Unless noted, no stated cut-off is given here; in the data, active means activation above about 30%; inactive means the rest.
SMILES,TRHR agonist,D1 antagonist,D1 ag,TRHR enhancer,GRP78 ERSR act,D1 PAM
Cc1onc(-c2ccccc2Cl)c1C(=O)NCc1nc(-c2ccc(C(F)(F)F)cc2)no1,1.5,-37.5*,8.8,-13.7,-4.5%,1.0
O=S(=O)(c1ccc(S(=O)(=O)N2CCC3(CC2)OCCO3)cc1)N1CCCC1,0.4,-7.7,2.9,9.5,-4.8%,-1.9
COc1cccc2cc(C(=O)CS(=O)(=O)c3ccc(Cl)cc3)c(=O)oc12,0.8,34.3,2.9,34.0*,-1.0%,1.8
CCOC(=O)Cc1cc(=O)[nH]c(/N=C(\N)Nc2ccc(C)c(C)c2)n1,-0.1,-43.8*,4.5,1.3,-2.5%,-6.6
O=C(NCC(c1ccc(F)cc1)N1CCOCC1)c1ccccc1F (configuration not stated),-0.1,-39.0*,1.0,-3.4,1.1%,-9.1
Cc1ccc2sc(N(CCCN(C)C)C(=O)c3ccc(S(=O)(=O)N(C)Cc4ccccc4)cc3)nc2c1C,-1.3,3.1,10.7,16.0,-1.4%,-2.7
COc1ccc(C(=O)NC(C)c2cnn(-c3ccccn3)c2C)o1 (configuration not stated),0.2,-0.6,7.2,-2.4,4.0%,-1.2
O=C(CN1CCN(C(=O)CCC(=O)N2CCC(c3ccccc3)=N2)CC1)Nc1ccc(F)cc1,-0.1,-41.5*,3.6,-1.9,-2.0%,-5.7
S=C(Nc1ccc(Cl)cc1)NC1CC2CCCC(C1)N2C1CC1 (configuration not stated),0.1,-40.8*,134.6*,0.8,-0.5%,7.4
CCCCCCCNC(=O)C1(CC2CC(c3ccccc3)=NO2)CCN(C(=O)OC(C)(C)C)CC1 (configuration not stated),1.0,-37.0*,3.1,0.3,4.2%,-10.1
COC(=O)c1c(-c2cccs2)csc1NC(=O)c1ccc(OC)c(OC)c1,0.8,1.4,2.9,-9.4,-0.3%,-1.9
Cn1cc(C(=O)Nc2cccc(F)c2)cn1,0.4,-0.6,2.3,-13.0,2.6%,1.4
CCOC(=O)C1CCCN(C(=O)C2CCN(S(=O)(=O)c3cnc[nH]3)CC2)C1 (configuration not stated),0.4,-41.0*,3.1,13.4,3.1%,-0.9
O=C(c1cc2cc([N+](=O)[O-])ccc2oc1=O)N1CCN(C2CCCCC2)CC1,-1.5,-2.8,-0.5,0.0,-0.8%,-0.3
CN1CCC(NC(=O)c2cc(-c3cccc(Br)c3)nc3ccccc23)CC1,1.2,-34.7*,38.0*,2.6,-6.9%,-10.3
Cc1cccc(OCC(=O)Nc2ccc3nc(C)sc3c2)c1,-0.4,-32.6*,8.6,10.3,-1.8%,-9.5
O=C1c2cc(F)ccc2OC2(CCNCC2)C12CC(c1ccccc1)=NO2 (configuration not stated),2.0,-12.8,43.5*,-7.9,-2.7%,-2.9
O=C(Nc1ccccc1Cl)C1(c2ccccc2)CC1(Cl)Cl (configuration not stated),-0.2,17.4,5.3,1.1,1.8%,-6.2
Cc1ccc(NC(=S)NC(=O)C2CC2)cc1Cl,-1.3,-72.6*,1.1,2.4,1.1%,-5.2
COC(=O)COc1ccc2cc(-c3ccccc3)c(=O)oc2c1,0.1,3.8,8.2,-4.4,1.0%,-5.2
CC(C)c1nc2ccc(C(=O)NCCCN3CCN(c4cccc(Cl)c4)CC3)cc2o1,-0.2,-45.1*,7.0,4.0,-0.4%,-5.0
Cc1nc(SCC(=O)NCc2ccc(F)cc2)c2c(=O)n(C)c(=O)n(C)c2n1,-0.3,22.7,16.9,4.9,-5.9%,5.2
O=C(NCc1cccs1)C1CCCN(S(=O)(=O)c2cnc[nH]2)C1 (configuration not stated),0.3,-2.5,4.2,6.8,-4.2%,·
COc1ccc(CCNC(=O)c2ccc3c(c2)N(Cc2ccccc2F)C(=O)c2ccccc2S3=O)cc1OC (configuration not stated),-0.3,7.9,0.7,9.9,?,1.9
COc1ccc2[nH]c(C)cc2c1,·,·,·,·,1.7%,·
SMILES,TRHR agonist,D1 antagonist,D1 ag,TRHR enhancer,GRP78 ERSR act,D1 PAM
Clc1ccc2ncnc(NCc3ccc4c(c3)OCO4)c2c1,·,·,·,·,3.4%,·
CCN(CC)CC(O)Cn1c2ccccc2c2ccccc21 (configuration not stated),0.0,-15.0,6.2,3.3,-4.2%,-0.8
Cc1cc2ncn(S(=O)(=O)N3CCOCC3)c2cc1C,-0.3,4.5,-0.8,-6.7,-2.4%,3.5
COc1ccc(-c2nc3cc(C)ccc3cc2CN(C(=O)c2ccc(C)s2)C2CC2)cc1OC,·,·,·,·,-4.4%,·
Nc1ccn(CC(=O)N[C@H](CO)Cc2c[nH]c3ccccc23)c(=O)n1,0.0,-34.0*,1.3,-1.3,-4.0%,-3.9
Cc1ccc(NC(=O)/C=C\C(=O)NCC(=O)O)cc1C,0.3,-37.1*,3.4,3.7,-0.6%,-4.3
CCC1CN(CCNC(=O)c2ccc3c(c2)OCCO3)Cc2cc(OC)ccc2O1 (configuration not stated),·,·,·,·,-2.9%,·
Oc1ccc(CCNc2ncnc3ccc(Cl)cc23)cc1,0.1,-40.2*,6.9,-5.3,0.3%,-8.6
Cc1oc(C(C)(C)C)cc1C(=O)Nc1ccc2c(c1)OCCO2,0.2,-17.4,2.2,-5.4,2.6%,-11.3
CCOc1ccc(S(=O)(=O)Nc2cccc(C(=O)NCC(c3ccc(OC)cc3)N3CCOCC3)c2)cc1 (configuration not stated),-0.8,-15.9,0.9,-2.7,-2.6%,3.3
Cc1cc(C)c(NC(=O)CN2CCN(C)CC2)c(C)c1,-0.8,-3.8,1.3,32.4*,1.9%,·
O=C(c1ccc(Cl)cc1)c1c[nH]c(C(=O)NNc2cccc(Cl)n2)c1,1.3,-31.4*,2.7,2.2,-1.1%,-2.1
Cc1ccccc1C(=O)N/N=C1\SCC(=O)N1Cc1ccco1,0.0,10.1,1.8,36.7*,1.3%,2.2
COc1ccc(CNS(=O)(=O)c2ccc(F)c(C(=O)Nc3ccccc3OC)c2)cc1,-1.2,-36.8*,2.5,-4.1,-6.1%,-6.8
Cc1ccccc1CC1(CO)CCCN(C(=O)CCC(F)(F)F)C1 (configuration not stated),-0.1,14.1,4.5,3.2,-2.9%,3.2

# Screening results from PubChem BioAssay.
